# Most compounds without a hit are left out; they make up all but 8.3% or so of the library.
# BCR signal inh: qHTS Assay to Find Inhibitors of Chronic Active B-Cell Receptor Signaling. AID 493014, 2011. ABC-DLBCL IkBa-CBG/CBR reporter, luminescence ratio, 4 h. 0.05% of 340,000 active. Potency, µM (highest dose often 46.1 µM), without a hit: top-dose activity change, negative = inhibition, usual class: inhibitors; active = well fitted inhibition curve with a large enough effect in the signal ratio, with a control signal flat, not every such curve was filed as active; inconclusive = small, poorly fitted or top-dose-only effect, or effect the other way, or a change in a side signal; the % refers to the signal ratio;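 also: potency is read from the fitted curve at half-maximal effect; plate controls were basal doxycycline-induced cells for no effect and cells given 10 µM MG132 for full effect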
#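 Cell line TMD8 (human ABC DLBCL), stably expressing tet-inducible CBG68-IkBa fusion and CBR; IMDM/0.5% FBS; cpd up to 46 uM; dox induction, 4 h, 37C/5% CO2; dual luminescence; green/red ratio; MG132 control.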
# MCF10A rerep: A quantitative high throughput screen for small molecules that induce DNA re-replication in MCF 10a normal breast cells | MCF 10A DNA re-replication, Hoechst nuclear intensity, 48 h | Potency, µM (top dose mostly 46.1 µM), without a hit: at the top dose activity, positive = re-replication, most hits filed as activators | 2.9% of 350,000 active; also: potency is read from the fitted curve at half-maximal effect; % of control where 0% means no effect; nearly all actives have a fitted effect of over 50% in size
# Gal4-VP16 FLuc: VP16 counterscreen qHTS for inhibitors of ROR gamma transcriptional activity; Drosophila S2 Gal4-VP16 UAS-luciferase, luminescence, 20 h; 3.5% of 310,000 active; Potency, µM (highest dose often 53.6 µM), for inactives: top-dose activity, negative = inhibition, usual class: inhibitors; AID 2546, 2010;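 also: Gal4-VP16 expression switched on by copper sulfate through the metallothionein promoter; potency is read from the fitted curve at half-maximal effect; % is scaled to controls: 0 for no effect and ±100 for the full control effect; nearly all actives have a fitted effect of over 50% in size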
# RORg inh: qHTS for inhibitors of ROR gamma transcriptional activity. Potency, µM (doses to about 53.6 µM), for inactives: at the highest dose activity change, negative = inhibition, usual class: inhibitors. AID 2551, 2010. Nuclear receptor ROR-gamma (Mus musculus), P51450. 5.4% of 310,000 active. Drosophila S2 Gal4-RORgamma UAS-luciferase reporter, 20 h; also: potency is read from the fitted curve at half-maximal effect; % is scaled to controls: 0 for no effect and ±100 for the full control effect; nearly all actives have a fitted effect of over 60% in size
# Target sequence (P51450 whole entry, looked up, the tested form may be a part): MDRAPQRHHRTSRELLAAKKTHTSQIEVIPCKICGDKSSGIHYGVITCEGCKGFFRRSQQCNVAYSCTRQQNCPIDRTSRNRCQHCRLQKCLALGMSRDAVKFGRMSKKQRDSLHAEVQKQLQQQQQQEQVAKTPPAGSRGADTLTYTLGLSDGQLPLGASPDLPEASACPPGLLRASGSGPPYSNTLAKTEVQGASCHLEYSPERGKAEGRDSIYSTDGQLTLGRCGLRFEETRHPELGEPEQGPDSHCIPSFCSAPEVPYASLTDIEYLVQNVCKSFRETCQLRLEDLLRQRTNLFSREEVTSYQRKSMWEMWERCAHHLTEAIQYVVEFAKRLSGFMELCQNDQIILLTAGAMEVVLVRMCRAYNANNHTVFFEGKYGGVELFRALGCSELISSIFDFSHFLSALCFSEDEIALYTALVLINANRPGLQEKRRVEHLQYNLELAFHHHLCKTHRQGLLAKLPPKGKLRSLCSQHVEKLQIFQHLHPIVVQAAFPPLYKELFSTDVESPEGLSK
#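 Drosophila S2 cells stably expressing Gal4-DBD/mouse RORγ fusion under metallothionein promoter plus UAS-luciferase; compound 1 h, then 700 uM CuSO4 induction for 20 h at ambient temperature; inhibition read as reduced luminescence.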
# Giardia killer: Small Molecules that selectively kill Giardia lamblia: qHTS; activity change, % at 7.66 µM, hits read low; Giardia lamblia trophozoite viability; 0.15% of 340,000 active; AID 540267, 2011; in the data active = activity change below about -80%; inconclusive = between about -30% and that limit;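 also: parasites exposed to compound for two days anaerobically before the ATP read; % is scaled to controls: 0 for no effect and ±100 for the full control effect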
#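 Luminescent ATP signal served as the viability read-out, measured 15-30 min after adding ATP detection reagent to trophozoites that had been incubated with compounds for 48 hrs at 37 deg C anaerobically at 100 cells/well.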
# SW480 rereplic: A quantitative high throughput screen for small molecules that induce DNA re-replication in SW480 colon adenocarcinoma cells | 1.8% of 340,000 active | Potency, µM (top dose mostly 46.1 µM), inactives show at the top dose re-replication activation, actives largely listed as activators | SW480 DNA re-replication, Hoechst DNA content imaging, 48 h; also: potency is read from the fitted curve at half-maximal effect; % of control where 0% means no effect; nearly all actives have a fitted effect of over 55% in size
#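 SW480 cells exposed to compounds for 48 hr at 37 C, 5% CO2, then Hoechst-stained 40 min. Nuclear DNA content imaged by fluorescence scanning (405 nm excitation, 500-530 nm emission); re-replication scored as increased high-intensity nuclei.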
# * = called active by the depositor; ? = inconclusive; . = no result given; [ ] = another dose, or the depositor's remark. Unless noted, calls follow the shape of the dose curve; as a rule, active = well fitted curve in the direction sought with a large enough effect; inconclusive = small, poorly fitted or top-dose-only effect, or another doubt; inactive = no such curve, though single readings can be large; an effect the other way counts as inactive or inconclusive.
SMILES,BCR signal inh,MCF10A rerep,Gal4-VP16 FLuc,RORg inh,Giardia killer,SW480 rereplic
O=C(O)CCCC(=O)Nc1ccc2c(c1)oc1ccccc12,?,9%,?,11µM*,9,-49%
Cc1cc(C(=O)N/N=C/c2cc(Br)ccc2OC(=O)c2ccccc2Cl)n[nH]1,2%,?,?,14µM*,-18,7.3µM*
O=C(Cn1nc(C(F)F)cc1C(F)F)NNC(=S)Nc1ccc(F)cc1,4%,-1%,-8%,-40%,-2,0%
O=C(CSc1ccsc1[N+](=O)[O-])NC1CCCC1,8%,-6%,5%,8%,-90*,-14%
COc1ccc(-c2c(C#Cc3ccsc3)c3cc(-c4ccc5cc[nH]c5c4)ccc3n2C)cc1,0%,2.3µM*,.,.,-20,?
Cn1c(C(=O)OC(C(=O)NC2CCCCC2)c2cccnc2)cc2sccc21 (configuration not stated),-28%,1%,4%,1%,-6,3%
Cn1ccnc1C(O)c1ccccc1 (configuration not stated),-2%,0%,-3%[10 µM],5%,-19,1%
CCOC(=O)c1cc(-c2ccccc2)n(CCCC(=O)Nc2cc(C)ccc2OC)c1C,-1%,.,.,.,.,.
Cc1cc(Oc2ccccc2)nc(-c2ccccc2O)n1,3%,?,?,?,0,-4%[9.22 µM]
COc1ccc(N(C)S(=O)(=O)c2cccc(C(=O)Nc3nnc(C4CC4)s3)c2)cc1,0%,3%,-7%,-2%,3,1%
CCc1nc2ccc(Cc3ccc4nc(CC)[nH]c4c3)cc2[nH]1,?,1%,-24%,33%,-20,3.3µM*
CCN1CCCc2cc(CN(CCN3CCOCC3)C(=S)Nc3ccc(OC)cc3)ccc21,1%,15%,0%[10 µM],?,8,-4%
Cc1sc2nc(CSc3ccccc3)nc(NCCN(C)C)c2c1C,?,4%,1%,1%,2,-9%
COc1cccc(NC(=O)Nc2cccs2)c1,2%,2%,5µM*,6.3µM*,-29,2%
Cc1ccccc1-n1nc2c(c1NC(=O)C1CCCC1)CS(=O)(=O)C2,2%,18µM*,-8%,24%,18,-1%
COc1ccc2c(c1)sc1nc(-c3ccccc3)cn12,?,?,2µM*,1.6µM*,-91*,?
CCOC(=O)c1c(C)c(C(=O)O)n(C)c1C,5%,5%,2%,-22%,-13,0%
Oc1c(Br)cc(Br)cc1/C=N/NC(=S)N[C@H]1CC2C=CC1C2 (some centres not stated),-2%,5.8µM*,?,?,11,?
Cc1cccc(C(=O)OCC(=O)NCCNC(=O)COC(=O)c2cccc(C)c2C)c1C,1%,14%,?,13µM*,22,-6%
CC(C)OC(=O)C(=O)NNc1ccccc1,9%,10µM*,-7%,-7%,3,3%
COc1ccccc1N1CCN(C(=O)/C=C/c2ccc(C)cc2)CC1,2%,23µM*,3%,2%,7,3%
O=C(Cc1ccccc1)Nc1nnc(-c2ccco2)o1,7%,3%,10µM*,2.8µM*,-14,-2%
COc1cccc(CNC2CCCCCCC2)c1OC,?,1%,-5%,1%,15,-7%
CCOC(=O)OCC1OC(C#Cc2ccccc2)C=CC1Oc1cccc(N(C)C)c1 (configuration not stated),.,.,-3%[10 µM],-17%[10 µM],.,.
C=CCSC1=C(C#N)C(c2ccccc2Cl)C(C(=O)c2cccs2)C(O)(C(F)(F)F)N1 (configuration not stated),?,?,?,?,0,4%
SMILES,BCR signal inh,MCF10A rerep,Gal4-VP16 FLuc,RORg inh,Giardia killer,SW480 rereplic
COc1cccc(-c2n[nH]c3c2CCC3)c1,14%,-1%,27%,?,-8,-9%
Cc1cccc(Cn2c(=O)n(CCCC(=O)NCc3ccco3)c(=O)c3ccccc32)c1,-11%,?,-13%,32%,26,21µM*
O=C(Oc1cccc(OC(=O)c2ccco2)c1)c1ccco1,3%,2%,-6%,20%,4,-4%
CCCCC(=O)NNC(=S)NC(=O)c1ccc(C)cc1,?,7%,18µM*,4.5µM*,-4,?
CCCCOc1cccc(OCC(=O)Nc2nc3ccccc3[nH]2)c1,-1%,30%,?,16µM*,1,.
Cc1ncc(CO)c(/C=N/Nc2ccc(C(F)(F)F)cn2)c1O,2%,6%,16µM*,?,-18,?
Cc1cc(C)cc(N2Cc3ccccc3C2)c1,-5%,-3%,9%,43%,15,-9%
Cc1ccc(-c2ccnc(=S)[nH]2)cc1,-11%,0%,3.5µM*,2.8µM*,3,0%
Cc1cc(SCC(=O)Nc2cccc(S(=O)(=O)N3CCOCC3)c2)nc2ccccc12,?,2%,15%,33%,-23,17%
COC(=O)c1cn(CCOc2ccccc2OC)c2ccccc12,-27%,?,?,?,-4,-6%
CCC1CSC(Nc2ccc(C(=O)/C=C/c3ccc(OC)c(OC)c3)cc2)=N1 (configuration not stated),?,?,?,?,19,?
Cc1ccccc1OCC(=O)NC(=S)Nc1ccc(N2CCCC2)cc1,-9%,0%,8.9µM*,8.9µM*,-11,11%
Cc1ccccc1C(=O)NCCNC(=O)c1ccco1,-1%,-1%,2%,12%,-14,25%
Cc1onc(-c2c(Cl)cccc2Cl)c1C(=O)N=S(C)(=O)c1ccccc1 (configuration not stated),14%,-20%,-1%,5%,16,6%
COC(=O)N/N=C/c1c[nH]c2ccccc12,4%,0%,3%,5%,-2,5%
COc1ccc(NC(=O)Nc2c(O)ccc3ccccc23)cc1,.,?,.,.,9,?
COc1ccc2c(c1)C=C(CN1CCC(CO)(CCc3ccccc3)CC1)CO2,-7%,?,-2%,13%,7,?

# Screens deposited in PubChem by National Center for Advancing Translational Sciences (NCATS).
